Measurements published in PubChem BioAssay.
Results filed as inconclusive are left out. Active and inactive are the calls of the source.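 How the source made its calls, unless noted: active means inhibition above 54%, about 3 SD of non-fluorescent compounds; inactive means the rest.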

Experiments:
[1] = rapamycin-like changes in RPL19A-GFP expression – cell-based, S. cerevisiae, multiplex flow cytometry, primary screen (AID 1862; in the data active means percent of DMSO control GFP below about 86%;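 further: lower values mimic rapamycin by blocking the RPL19A rise seen in DMSO cells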); settings: S. cerevisiae RPL19A-GFP strain, flow cytometry fluorescence, 3 h; at 10 µM; stronger effect = lower value
[2] = TOR pathway GLN3 branch reporter MEP2-GFP changes – S. cerevisiae, multiplex flow cytometry, primary screen (AID 1867;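 active means GFP response, as percent of the DMSO control, above the screen-wide mean plus 3 SD, about 139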;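 further: median GFP channel fluorescence of barcode-gated MEP2-GFP cells measured by flow cytometry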); settings: S. cerevisiae MEP2-GFP strain, 3 h, at 10 µM, stronger effect = higher value, 100% means same as DMSO wells
[3] = TOR pathway RTG branch CIT2 reporter changes – S. cerevisiae, GFP fusion, multiplex flow cytometry, primary screen (AID 1870;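 active means percent response above a set limit, the screen-wide mean plus 3 SD, cut at about 130% in these data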;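 further: barcoded CIT2-GFP strain pooled with four other GFP strains with rapamycin as positive control; median GFP fluorescence per well over plate mean of DMSO wells so 100% = DMSO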); settings: S. cerevisiae CIT2-GFP expression, 3 h, at 10 µM, stronger effect = higher value
[4] = TOR pathway LAP4-GFP level changes – S. cerevisiae, multiplex flow cytometry, primary screen (AID 1873;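 active means GFP signal, as percent of the solvent control, above the screen mean plus 3 SD, about 149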); settings: S. cerevisiae LAP4-GFP expression, 3 h, at 10 µM, stronger effect = higher value
[5] = yeast AGP1-GFP level changes, GLN3 branch – cell-based, multiplex flow cytometry, S. cerevisiae, primary screen (AID 1887;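 active means GFP signal above the screen-wide mean plus 3 SD, that is over about 124.5% of the solvent control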;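 further: AGP1-GFP fusion strain of S. cerevisiae within a five-strain barcoded multiplex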); settings: 3 h, at 10 µM, stronger effect = higher value
[6] = reduced mouse 2C T cell binding to pMHC/ICAM-1 vesicles – MLPCN validation set, flow cytometry, LFA-1/ICAM-1 modulator project, pilot screen (AID 2523;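 active means response below a set limit, under 55% cells CD8-positive and vesicle-bound, and CD8 cells' 90th-percentile brightness under 279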;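 on vesicle binding response: mean PE anti-B7-1 fluorescence of CD8+ cells relative to row control; 100% = QL9-loaded vesicles with DMSO vehicle in the same plate row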); settings: 2C mouse CD8+ T cells, at 7 µM, stronger effect = lower value; double positive events: measured here: CD8+/vesicle+ event percentage
[7] = molecular target: Integrin beta-1 (Homo sapiens) + Integrin alpha-4 (Homo sapiens) (UniProt P13612+P05556); assay: alpha4beta1 integrin LIBS antibody binding reduction – U937 cells, HUTS-21 mAb, flow cytometry, validation set, VLA-4 allosteric modulator project, pilot screen (AID 2674;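 active means inhibition above 50%, about 3 SD of the validation set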;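 further: antibody binding induced by the VLA-4 ligand LDV present at three times its Kd; 0% = LDV ligand with antibody and no compound and 100% = antibody without LDV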); settings: HUTS-21 LIBS mAb binding, at 6.7 µM, stronger effect = higher value, binding induced by LDV ligand
Sequence of Integrin beta-1 (Homo sapiens) + Integrin alpha-4 (Homo sapiens) (P05556 whole entry, looked up): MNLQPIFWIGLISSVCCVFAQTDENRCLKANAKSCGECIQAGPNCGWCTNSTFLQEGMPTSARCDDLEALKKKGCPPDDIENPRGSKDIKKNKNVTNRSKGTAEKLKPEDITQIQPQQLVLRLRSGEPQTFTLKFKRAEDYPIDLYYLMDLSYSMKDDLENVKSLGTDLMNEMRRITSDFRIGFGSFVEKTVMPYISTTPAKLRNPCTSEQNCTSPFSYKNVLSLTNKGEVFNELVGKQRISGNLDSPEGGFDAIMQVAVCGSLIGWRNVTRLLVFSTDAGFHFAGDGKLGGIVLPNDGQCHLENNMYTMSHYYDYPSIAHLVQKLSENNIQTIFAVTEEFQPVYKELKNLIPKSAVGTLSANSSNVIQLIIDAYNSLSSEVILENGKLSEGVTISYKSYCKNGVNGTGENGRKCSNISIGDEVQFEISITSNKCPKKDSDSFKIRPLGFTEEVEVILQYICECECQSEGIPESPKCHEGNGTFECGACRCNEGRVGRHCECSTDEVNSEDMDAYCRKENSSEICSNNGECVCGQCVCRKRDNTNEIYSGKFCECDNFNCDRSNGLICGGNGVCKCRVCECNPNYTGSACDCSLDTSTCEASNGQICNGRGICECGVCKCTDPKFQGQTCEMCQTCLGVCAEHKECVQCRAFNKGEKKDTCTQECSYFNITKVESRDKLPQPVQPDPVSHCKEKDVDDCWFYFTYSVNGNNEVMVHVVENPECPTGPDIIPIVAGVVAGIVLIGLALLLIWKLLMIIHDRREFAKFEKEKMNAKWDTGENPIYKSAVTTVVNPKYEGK
Sequence of Integrin beta-1 (Homo sapiens) + Integrin alpha-4 (Homo sapiens) (P13612 whole entry, looked up): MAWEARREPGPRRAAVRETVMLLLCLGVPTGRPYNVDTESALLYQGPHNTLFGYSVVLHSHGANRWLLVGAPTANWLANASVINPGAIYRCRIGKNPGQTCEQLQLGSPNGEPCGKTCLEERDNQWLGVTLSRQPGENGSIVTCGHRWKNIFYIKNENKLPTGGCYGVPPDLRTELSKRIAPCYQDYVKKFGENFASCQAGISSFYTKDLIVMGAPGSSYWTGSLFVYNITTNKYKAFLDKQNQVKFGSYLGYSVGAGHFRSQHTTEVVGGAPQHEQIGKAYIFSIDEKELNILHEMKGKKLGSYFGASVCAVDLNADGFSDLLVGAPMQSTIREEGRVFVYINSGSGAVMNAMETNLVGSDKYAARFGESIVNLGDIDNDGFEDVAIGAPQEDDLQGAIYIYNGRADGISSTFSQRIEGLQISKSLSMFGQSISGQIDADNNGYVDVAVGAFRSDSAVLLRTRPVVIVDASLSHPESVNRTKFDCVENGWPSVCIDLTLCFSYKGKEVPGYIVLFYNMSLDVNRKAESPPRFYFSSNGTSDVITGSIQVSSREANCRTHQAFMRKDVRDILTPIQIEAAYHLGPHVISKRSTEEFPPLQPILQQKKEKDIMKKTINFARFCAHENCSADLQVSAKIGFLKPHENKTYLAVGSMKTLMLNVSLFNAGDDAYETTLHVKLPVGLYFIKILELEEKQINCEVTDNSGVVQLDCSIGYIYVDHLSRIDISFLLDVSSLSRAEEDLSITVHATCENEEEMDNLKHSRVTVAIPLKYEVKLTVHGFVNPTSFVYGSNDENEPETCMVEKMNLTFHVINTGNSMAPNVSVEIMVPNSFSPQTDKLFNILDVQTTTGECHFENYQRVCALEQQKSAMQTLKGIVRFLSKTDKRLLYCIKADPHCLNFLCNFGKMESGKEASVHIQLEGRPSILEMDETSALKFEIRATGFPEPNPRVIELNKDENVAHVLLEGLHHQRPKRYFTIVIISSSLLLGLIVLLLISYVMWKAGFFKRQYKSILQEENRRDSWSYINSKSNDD

[8] = calorie-restriction mimetic ROS inhibitors, yeast – validation compound set, pilot screen (AID 2706;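 active means superoxide response below 65% of plate, a cut near 3 SD across the whole screen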;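 further: yeast exposed to compound for one week at 30 degrees C before staining; 100% = mean of all compound wells on the same plate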); settings: S. cerevisiae aging, superoxide DHE fluorescence; at 10 µM, stronger effect = lower value
[9] = molecular target: Beta-adrenergic receptor kinase 1 (Homo sapiens) (UniProt P25098); assay: GRK2 binders displacing RNA aptamer, biochemical, validation, human GRK2, bead flow cytometry (AID 488806;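 active means aptamer binding inhibition above 30%, about 3 SD of noise from non-fluorescent compounds; inactive means inhibition at or below 30%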); settings: bead-bound GRK2, FAM-aptamer displacement, at 10 µM, stronger effect = higher value
Sequence of Beta-adrenergic receptor kinase 1 (Homo sapiens) (P25098 whole entry, looked up, the tested form may be a part): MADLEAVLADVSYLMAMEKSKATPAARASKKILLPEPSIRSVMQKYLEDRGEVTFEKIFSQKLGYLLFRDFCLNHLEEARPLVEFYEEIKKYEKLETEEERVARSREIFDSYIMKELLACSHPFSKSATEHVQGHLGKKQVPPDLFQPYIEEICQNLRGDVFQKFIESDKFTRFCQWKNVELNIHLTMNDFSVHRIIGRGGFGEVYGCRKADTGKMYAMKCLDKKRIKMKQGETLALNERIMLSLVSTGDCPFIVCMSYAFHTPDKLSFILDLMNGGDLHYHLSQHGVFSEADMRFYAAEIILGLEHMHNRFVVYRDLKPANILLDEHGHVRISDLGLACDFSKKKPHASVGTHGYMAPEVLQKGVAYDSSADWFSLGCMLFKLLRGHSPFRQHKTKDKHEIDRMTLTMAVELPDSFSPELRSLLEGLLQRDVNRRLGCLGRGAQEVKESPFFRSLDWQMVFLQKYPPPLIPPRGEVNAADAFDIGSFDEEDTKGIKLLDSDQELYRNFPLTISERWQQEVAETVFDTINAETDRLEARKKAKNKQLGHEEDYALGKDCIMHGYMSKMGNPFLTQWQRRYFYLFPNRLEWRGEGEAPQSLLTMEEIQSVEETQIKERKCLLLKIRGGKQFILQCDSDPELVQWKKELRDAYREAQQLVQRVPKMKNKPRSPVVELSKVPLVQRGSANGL

[10] = molecular target: AP-2 complex subunit beta (Homo sapiens) (UniProt P63010); assay: beta-arrestin/AP2 interaction blockers – biochemical, validation set, GST-AP2 beads, flow cytometry, pilot screen (AID 504541); settings: FITC arrestin peptide, at 10 µM, stronger effect = higher value, AP2 beta2 appendage fragment, R879A mutant;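 further: AP2 carries R879A mutation and is captured from E. coli lysate; bead-bound FITC arrestin peptide fluorescence measuring arrestin peptide binding to AP2; 0% = DMSO wells and 100% = excess unlabeled arrestin peptide control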
Sequence of AP-2 complex subunit beta (Homo sapiens) (P63010 whole entry, looked up, the tested form may be a part, one chain of several): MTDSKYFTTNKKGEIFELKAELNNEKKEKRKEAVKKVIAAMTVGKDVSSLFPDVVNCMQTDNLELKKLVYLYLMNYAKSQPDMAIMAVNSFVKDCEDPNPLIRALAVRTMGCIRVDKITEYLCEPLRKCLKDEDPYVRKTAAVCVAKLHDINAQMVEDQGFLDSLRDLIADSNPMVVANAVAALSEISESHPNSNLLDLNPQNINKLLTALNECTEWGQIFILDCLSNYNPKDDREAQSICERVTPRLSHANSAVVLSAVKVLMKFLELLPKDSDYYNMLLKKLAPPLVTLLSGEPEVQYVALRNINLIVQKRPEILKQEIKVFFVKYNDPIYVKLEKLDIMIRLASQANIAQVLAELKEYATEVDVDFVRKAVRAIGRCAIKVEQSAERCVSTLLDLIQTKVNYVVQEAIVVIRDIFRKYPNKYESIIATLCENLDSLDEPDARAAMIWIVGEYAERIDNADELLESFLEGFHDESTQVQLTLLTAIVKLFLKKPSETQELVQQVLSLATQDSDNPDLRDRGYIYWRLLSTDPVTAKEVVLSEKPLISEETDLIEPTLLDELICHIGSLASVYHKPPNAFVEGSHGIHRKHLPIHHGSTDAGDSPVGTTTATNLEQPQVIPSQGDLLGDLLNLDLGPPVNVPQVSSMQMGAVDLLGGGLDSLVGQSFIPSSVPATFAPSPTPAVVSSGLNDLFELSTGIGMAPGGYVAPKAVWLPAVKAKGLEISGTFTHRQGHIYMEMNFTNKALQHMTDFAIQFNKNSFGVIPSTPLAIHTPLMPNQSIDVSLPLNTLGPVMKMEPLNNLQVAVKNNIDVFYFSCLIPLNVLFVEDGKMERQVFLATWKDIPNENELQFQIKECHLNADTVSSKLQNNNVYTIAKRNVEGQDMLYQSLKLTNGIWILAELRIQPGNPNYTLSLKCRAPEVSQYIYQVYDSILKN

[11] = cytosolic pH regulators acting via V-ATPase – S. cerevisiae, pHLuorin, HTS validation (AID 504600; in the data active means response above about 15%;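 further: plate controls were DMSO for no effect and reference compound for full effect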); settings: V-ATPase proton transport, at 10 µM, stronger effect = higher value
[12] = tested on: anti-desmoglein-3 scFv antibody binding to human DSG3; assay: blockers of pathogenic pemphigus antibody–desmoglein-3 binding – biochemical, validation compound set, bead-based, flow cytometry, pilot screen (AID 588368;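 active means binding below the plate cutoff, the plate median minus 3 SD, with a reading above zero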;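 further: signal is the median channel fluorescence of bead-bound GFP antibody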); settings: Protein G beads, DSG3-Fc, scFv-GFP binding, at 10 µM, stronger effect = lower value
[13] = Nile Red efflux blockade in pump-expressing yeast – validation compound set, multiplex, phenotypic, pilot screen (AID 588506;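 active means efflux inhibition above 0.42, the validation set average plus 4 SD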;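 further: Nile Red retained in cells so higher fluorescence means more efflux inhibition; 0 = negative control wells and 1 = enniatin B 25 µM full block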); settings: S. cerevisiae pump-expressing triplex, Nile Red efflux flow cytometry; at 10 µM; stronger effect = higher value; the pumps come from Candida albicans
[14] = molecular target: ATP-binding cassette sub-family B member 6 (Homo sapiens) (UniProt Q9NP58); assay: blockers of ABCB6-driven porphyrin uptake – K562-ABCB6 cells, flow cytometry, validation set, pilot screen (AID 588550;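 active means inhibition above the screen-wide mean plus 3 SD, about 51%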;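 further: 0% = DMSO wells and 100% = benzethonium chloride 70 µM positive control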); settings: K562-ABCB6 porphyrin accumulation, 1 h, at 10 µM, stronger effect = higher value
Sequence of ATP-binding cassette sub-family B member 6 (Homo sapiens) (Q9NP58 whole entry, looked up): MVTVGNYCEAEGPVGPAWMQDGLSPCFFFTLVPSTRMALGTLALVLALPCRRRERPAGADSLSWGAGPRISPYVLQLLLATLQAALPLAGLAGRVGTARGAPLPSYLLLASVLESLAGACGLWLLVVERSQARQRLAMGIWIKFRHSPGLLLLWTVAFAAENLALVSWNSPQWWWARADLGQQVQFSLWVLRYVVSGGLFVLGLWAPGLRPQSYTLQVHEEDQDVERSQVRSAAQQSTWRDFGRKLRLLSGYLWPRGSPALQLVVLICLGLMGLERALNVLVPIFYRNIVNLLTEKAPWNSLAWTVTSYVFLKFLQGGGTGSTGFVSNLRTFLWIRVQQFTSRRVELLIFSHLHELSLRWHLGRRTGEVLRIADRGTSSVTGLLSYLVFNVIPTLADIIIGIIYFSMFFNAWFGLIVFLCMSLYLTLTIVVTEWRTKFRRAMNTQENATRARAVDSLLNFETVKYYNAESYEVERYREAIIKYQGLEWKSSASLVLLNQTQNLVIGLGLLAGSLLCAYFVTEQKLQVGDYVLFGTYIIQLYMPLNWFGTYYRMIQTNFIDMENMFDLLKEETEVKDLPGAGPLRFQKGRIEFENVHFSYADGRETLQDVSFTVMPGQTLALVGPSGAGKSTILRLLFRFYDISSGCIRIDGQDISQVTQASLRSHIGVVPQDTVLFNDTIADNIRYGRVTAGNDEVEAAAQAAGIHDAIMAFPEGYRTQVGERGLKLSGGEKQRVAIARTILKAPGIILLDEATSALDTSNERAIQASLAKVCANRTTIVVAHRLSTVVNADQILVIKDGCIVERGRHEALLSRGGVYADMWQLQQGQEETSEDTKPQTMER

[15] = AML differentiation inducers, ER-HoxA9 marrow cells – cell-based, GFP/MAC1 double positive, flow cytometry, validation set, primary screen (AID 588685;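 active means differentiation response of at least 50%, scaled between solvent and reference control, from cells with both markers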;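 further: compound exposure lasts four days before antibody staining and flow analysis; 0% = DMSO wells and 100% = 5 µM fulvestrant positive control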); settings: stronger effect = higher value, normalized: vehicle 0, fulvestrant 100

COc1ccc2[nH]cc(C(=O)CCl)c2c1
inactive: percent of DMSO control GFP [1] 103% | GFP response vs DMSO [2] 98.9% | percent response of DMSO control [3] 102% | GFP response vs DMSO [4] 100% | GFP response, % of DMSO [5] 102% | vesicle binding response [6] 172% | inhibition [7] -3.04% | superoxide response (% of plate) [8] 101% | aptamer binding inhibition [9] 4% | inhibition [10] 24.1% | response [11] -6.9% | binding (% of control) [12] 98.2% | efflux inhibition (fraction of control) [13] -0.01 | inhibition [14] 3% | differentiation response [15] 0%
64.8%: double positive events [6]

O=c1c(-c2ccc3c(c2)OCCO3)coc2cc(OC3OC(CO)C(O)C(O)C3O)ccc12 (stereo not drawn)
63.1%: double positive events [6]
inactive: percent of DMSO control GFP [1] 103% | GFP response vs DMSO [2] 101% | percent response of DMSO control [3] 106% | GFP response vs DMSO [4] 90.3% | GFP response, % of DMSO [5] 103% | vesicle binding response [6] 127% | inhibition [7] 1.62% | superoxide response (% of plate) [8] 93.4% | aptamer binding inhibition [9] 6% | inhibition [10] -2.44% | response [11] -2.72% | binding (% of control) [12] 102% | efflux inhibition (fraction of control) [13] -0.28 | inhibition [14] 8% | differentiation response [15] -14.7%

O=C(CC(C(=O)O)c1c[nH]c2ccccc12)c1ccccc1 (stereo not drawn)
inactive: percent of DMSO control GFP [1] 101% | GFP response vs DMSO [2] 109% | percent response of DMSO control [3] 98.8% | GFP response vs DMSO [4] 103% | GFP response, % of DMSO [5] 96.3% | vesicle binding response [6] 147% | inhibition [7] 10% | superoxide response (% of plate) [8] 92.2% | aptamer binding inhibition [9] 4% | inhibition [10] 11.2% | response [11] -1.72% | binding (% of control) [12] 102% | efflux inhibition (fraction of control) [13] 0.03 | inhibition [14] 3% | differentiation response [15] -5.05%
58.5%: double positive events [6]

COc1ccc2nc(Nc3nc(CSc4ccc(C)cc4)cc(=O)[nH]3)nc(C)c2c1
inactive: percent of DMSO control GFP [1] 99% | GFP response vs DMSO [2] 103% | percent response of DMSO control [3] 98.8% | GFP response vs DMSO [4] 90.3% | GFP response, % of DMSO [5] 104% | vesicle binding response [6] 217% | inhibition [7] 8.15% | superoxide response (% of plate) [8] 104% | aptamer binding inhibition [9] 0% | inhibition [10] 8.24% | response [11] -0.97% | binding (% of control) [12] 103% | efflux inhibition (fraction of control) [13] -0.43 | inhibition [14] 6% | differentiation response [15] -24.4%
63.5%: double positive events [6]

c1cc2c(cc1C1CCCCC1)c1c3n2CCN=C3CCC1
57.1%: double positive events [6]
inactive: percent of DMSO control GFP [1] 98.1% | GFP response vs DMSO [2] 107% | percent response of DMSO control [3] 99.8% | GFP response vs DMSO [4] 99.4% | GFP response, % of DMSO [5] 93.1% | vesicle binding response [6] 224% | inhibition [7] -9.57% | superoxide response (% of plate) [8] 98.8% | aptamer binding inhibition [9] -9% | inhibition [10] -7.03% | response [11] -0.63% | binding (% of control) [12] 114% | efflux inhibition (fraction of control) [13] 0.03 | inhibition [14] -1% | differentiation response [15] -9.89%

Cc1cc(-c2nn(-c3ccccc3F)cc2CN2CCC(O)CC2)c(C)s1
inactive: percent of DMSO control GFP [1] 102% | GFP response vs DMSO [2] 98.9% | percent response of DMSO control [3] 104% | GFP response vs DMSO [4] 93.3% | GFP response, % of DMSO [5] 95.5% | vesicle binding response [6] 132% | inhibition [7] -7.7% | superoxide response (% of plate) [8] 93.1% | aptamer binding inhibition [9] 4% | inhibition [10] -9.39% | response [11] 0.7% | binding (% of control) [12] 98.3% | efflux inhibition (fraction of control) [13] -0.35 | inhibition [14] 10% | differentiation response [15] -30.9%
47.2%: double positive events [6]

NC(=O)c1c(-c2ccccc2)oc2ccc(O)cc12
66.7%: double positive events [6]
inactive: percent of DMSO control GFP [1] 100% | GFP response vs DMSO [2] 97.9% | percent response of DMSO control [3] 90% | GFP response vs DMSO [4] 100% | GFP response, % of DMSO [5] 98.5% | vesicle binding response [6] 260% | inhibition [7] 14.7% | superoxide response (% of plate) [8] 90.9% | aptamer binding inhibition [9] 0% | inhibition [10] -7.96% | response [11] -1.1% | binding (% of control) [12] 102% | efflux inhibition (fraction of control) [13] -0.09 | inhibition [14] 10% | differentiation response [15] -13.1%

COc1ccc2oc(=O)c(C(=O)N3CCN(c4ccccc4)CC3)cc2c1
52.5%: double positive events [6]
inactive: percent of DMSO control GFP [1] 97.8% | GFP response vs DMSO [2] 93.8% | percent response of DMSO control [3] 101% | GFP response vs DMSO [4] 89.3% | GFP response, % of DMSO [5] 90.3% | vesicle binding response [6] 130% | inhibition [7] 12.8% | superoxide response (% of plate) [8] 110% | aptamer binding inhibition [9] 2% | inhibition [10] 10.5% | response [11] -1.57% | binding (% of control) [12] 101% | efflux inhibition (fraction of control) [13] -0.54 | inhibition [14] 10% | differentiation response [15] 25.6%

Cc1ccccc1C(OCCN(C)C)c1ccccc1 (stereo not drawn)
inactive: percent of DMSO control GFP [1] 101% | GFP response vs DMSO [2] 98.9% | percent response of DMSO control [3] 102% | GFP response vs DMSO [4] 85.3% | GFP response, % of DMSO [5] 94.6% | vesicle binding response [6] 111% | inhibition [7] 10.9% | superoxide response (% of plate) [8] 106% | aptamer binding inhibition [9] 1% | inhibition [10] -8.71% | response [11] 9.28% | binding (% of control) [12] 98.7% | efflux inhibition (fraction of control) [13] 0.03 | inhibition [14] 4% | differentiation response [15] -22.8%
51.2%: double positive events [6]

CN(C)c1nc(N(C)C)nc(N(C)C)n1
63%: double positive events [6]
inactive: percent of DMSO control GFP [1] 94.6% | GFP response vs DMSO [2] 103% | percent response of DMSO control [3] 97.9% | GFP response vs DMSO [4] 97.4% | GFP response, % of DMSO [5] 94.2% | vesicle binding response [6] 181% | inhibition [7] 5.36% | superoxide response (% of plate) [8] 95.5% | aptamer binding inhibition [9] 0% | inhibition [10] 47.8% | response [11] -8.12% | binding (% of control) [12] 99.3% | inhibition [14] 9% | differentiation response [15] 14.3%
active: efflux inhibition (fraction of control) [13] 0.78

COc1ccc(C2N3CC4(C)CN2CC(C)(C3)C4)cc1OC (stereo not drawn)
52.7%: double positive events [6]
inactive: percent of DMSO control GFP [1] 103% | GFP response vs DMSO [2] 99.9% | percent response of DMSO control [3] 107% | GFP response vs DMSO [4] 87.3% | GFP response, % of DMSO [5] 107% | vesicle binding response [6] 177% | inhibition [7] -0.24% | superoxide response (% of plate) [8] 96.9% | aptamer binding inhibition [9] 1% | inhibition [10] 9.79% | response [11] 2.37% | binding (% of control) [12] 99% | efflux inhibition (fraction of control) [13] -0.09 | inhibition [14] 6% | differentiation response [15] -13.1%

O=C(c1ccc(-c2ccccc2)c(F)c1)C1CCCN(C(=O)c2cncs2)C1 (stereo not drawn)
49.8%: double positive events [6]
inactive: percent of DMSO control GFP [1] 100% | GFP response vs DMSO [2] 103% | percent response of DMSO control [3] 95.9% | GFP response vs DMSO [4] 108% | GFP response, % of DMSO [5] 91.8% | vesicle binding response [6] 157% | inhibition [7] 11.9% | superoxide response (% of plate) [8] 132% | aptamer binding inhibition [9] 7% | inhibition [10] -11% | response [11] 13.7% | binding (% of control) [12] 101% | efflux inhibition (fraction of control) [13] -0.47 | inhibition [14] 9% | differentiation response [15] -14.7%

CN(CCCN1CCOCC1)Cc1cn(C)nc1-c1ccccc1F
active: inhibition [10] 70.2%
62.1%: double positive events [6]
inactive: percent of DMSO control GFP [1] 95.5% | GFP response vs DMSO [2] 106% | percent response of DMSO control [3] 104% | GFP response vs DMSO [4] 124% | GFP response, % of DMSO [5] 114% | vesicle binding response [6] 246% | inhibition [7] -8.78% | superoxide response (% of plate) [8] 104% | aptamer binding inhibition [9] -1% | response [11] 2.44% | binding (% of control) [12] 112% | efflux inhibition (fraction of control) [13] 0.04 | inhibition [14] 2% | differentiation response [15] -1.05%
